Laboratory results published in PubChem BioAssay AID602313 (National Center for Advancing Translational Sciences (NCATS), 2012).
Screen size: about 390,000 compounds; about 760 (0.19%) were called active. Not shown: some 3% with an inconclusive outcome. The call rests on the fitted dose curve; in most records, active means well fitted inhibition curve with a large enough effect; inconclusive means small, poorly fitted or top-dose-only effect; inactive means flat fitted curve, though single readings scatter. What follows is part of a selection rich in actives, with near analogues and random picks from the rest. A call without a number means that no potency is given here.

Experiment: qHTS for Inhibitors of Vif-A3F Interactions: qHTS; further: nearly all actives have a fitted effect of over 65% in size
Settings: HeLa A3F-eYFP + Vif (tagged APOBEC3F with the HIV-1 protein that degrades it), YFP fluorescence increase; series mostly up to 46.1 µM
From the text: The recent discovery and characterization of host restriction factors, which provide a potent defense to invading retroviruses, has provided new targets for antiviral drug development. APOBEC3G (A3G) and APOBEC3F (A3F) are potent cytidine deaminases that block HIV-1 replication; HIV-1 expresses the Vif protein, which counteracts A3G and A3F by binding to them and inducing their proteasomal degradation. The Vif-A3G and Vif-A3F interactions provide two potential targets for development of small molecules which can interfere with the ability of Vif to degrade A3G or A3F. […] To identify inhibitors that can interfere with Vif mediated degradation of A3G and A3F, we have developed Hela cell lines that stably express A3G or A3F tagged with eYFP at the C-terminal end (A3G-eYFP or A3F-eYFP, respectively) and Vif. In the absence of an inhibitor, Vif induces degradation of A3G-eYFP and A3F-eYFP, and the cells are not fluorescent. In the presence of an inhibitor, it is expected that Vif will be unable to degrade A3G-eYFP and/or A3F-eYFP, resulting in an increase in yellow fluorescence. In this assays Vif A3F was screened against the Molecular Library Small Molecule Repository (MLSMR). NIH Chemical Genomics Center [NCGC] NIH Molecular Libraries Probe Centers Network [MLPCN] MLPCN Grant: MH093245 Assay Submitter (PI): Vinay Pathak, National Cancer Institute
5 uL of 700 cells/well of A3F-YFP cells are dispensed into black, clear bottom plates. The plates are incubated overnight at 37 deg C. 23 nL of compounds are added by pintool. The plates are incubated overnight at 37 deg C and then read on the TTP Acumen (Ex 488/ Em 500-530).
Potency means the concentration at half of the fitted maximal effect.

SMILES	Potency
CCCn1c(C(=O)c2ccccc2OC)nc2ccccc21	inactive
O=c1c2ccccc2nc(/C=C/c2ccco2)n1-c1ccccc1O	inactive
CC1=CC(=Cc2sc3ccccc3[n+]2C)C=C(C)O1	5.01 µM (active)
COC(=O)C1=C(c2cc3ccccc3o2)C[C@@H]2CC[C@H]1N2C(=O)NC1CCCCC1	inactive
CC(=CCOc1ccc2ccc(=O)oc2c1)C1=CC(=O)C(C)(C)O1	inactive
CC/C(=N\NC(=O)c1ccccc1O)c1c(O)n(Cc2ccccc2)c(=O)[nH]c1=O	11.2 µM (active)
O=c1c2ccccc2nc(/C=C/c2ccc(F)cc2)n1-c1ccccc1O	22.4 µM (active)
O=c1c2ccccc2[nH]c(=S)n1-c1cccc(Cl)c1	inactive
Cn1cc(/C=C/c2nc3ccccc3c(=O)n2-c2ccccc2)c2ccccc21	inactive
CC(C)(C)c1ccc(OC(=O)N2CCCCC2)cc1	inactive
Cc1ccc2c(c1)=C/C(=C\c1c(O)[nH]c(=O)[nH]c1=O)C(=O)N=2	inactive
CCC(C)(O)C(=O)OC1C(=O)OC2CC3C(C)=CC(=O)C(O)C3(C)C3C4(O)OCC23C1C(C)C4O (stereo not given)	inactive
CCC(=NCc1ccco1)c1c(O)n(Cc2ccccc2)c(=O)[nH]c1=O	inactive
CNP1(NC)=Nc2nn(-c3ccccc3)c(N)c2C(c2ccccc2)=N1	inactive
COc1cc(Cn2c(N)c(C(=O)NCc3ccco3)c3nc4ccccc4nc32)cc(OC)c1OC	inactive
C=C(C)C1(CCCC)C(=O)NC(=S)NC1=O	inactive
COC(=O)C1=C(c2ccc(Cl)c(C(F)(F)F)c2)C[C@@H]2CC[C@H]1N2C(=O)NC(C)C	inactive
O=C(N/N=C/c1c(O)n(Cc2ccccc2)c(=O)[nH]c1=O)c1ccccc1	inactive
COC(=O)C1=C(c2cc3ccccc3s2)C[C@@H]2CC[C@H]1N2C(=O)NCc1cccc2ccccc12	inactive
CCOc1ccc(CNC(=O)c2cccc(Nc3nc4ccccc4n4nnnc34)c2)cc1OC	12.6 µM (active)
